Calls of active or inactive are those of the source. Unless noted, no rule for the calls is given here.
Experiments:
[1] = tested on: XIP peptide (Xip251-270) binding; assay: XIP fragment 251-270 binding compounds – biochemical, small-molecule microarray, fluorescence 635/667 nm, 0.1 µg/mL protein, primary screen (AID 1182); conditions: fluorescent protein binding, 635 nm, higher = more signal, called active from +8 up or from −8 down
XIP peptide (Xip251-270) = assay: compounds binding XIP fragment 251-270 – biochemical, small-molecule microarray, fluorescence 635/667 nm, 0.5 µg/mL protein, primary screen (AID 1183); conditions: fluorescence 635 nm, higher = more signal
[2] = blood-stage malaria parasite viability loss – strain 3D7, DAPI fluorescence, 100 nL, primary screen (AID 1184);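 also: parasites grown inside human red blood cells in medium with human serum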; conditions: P. falciparum 3D7 growth, 3 d, higher = more signal
[3] = molecular target: Homeobox protein Hox-A13 (Mus musculus) (UniProt Q62424); assay: disruptors of Hoxa13 oligonucleotide interaction – biochemical, fluorescence polarization, labeled oligonucleotide, primary screen (AID 1185); conditions: Hoxa13:DNA binding, 15 min, higher = more signal, called active from +8 up or from −8 down
[4] = blockers of DNA damage checkpoint Chk1 activation – imaging, HeLa, hydroxyurea, phospho-Chk1 antibody, percent positive cells, primary screen (AID 1186); conditions: hydroxyurea-induced phospho-Chk1 immunofluorescence imaging, higher = more signal
[5] = blockers of DNA damage checkpoint Chk1 activation – imaging, HeLa, hydroxyurea, phospho-Chk1 nuclear intensity, primary screen (AID 1187); conditions: hydroxyurea-induced phospho-Chk1 immunofluorescence imaging, higher = more signal

Chain of Homeobox protein Hox-A13 (Mus musculus) (Q62424 whole entry, looked up): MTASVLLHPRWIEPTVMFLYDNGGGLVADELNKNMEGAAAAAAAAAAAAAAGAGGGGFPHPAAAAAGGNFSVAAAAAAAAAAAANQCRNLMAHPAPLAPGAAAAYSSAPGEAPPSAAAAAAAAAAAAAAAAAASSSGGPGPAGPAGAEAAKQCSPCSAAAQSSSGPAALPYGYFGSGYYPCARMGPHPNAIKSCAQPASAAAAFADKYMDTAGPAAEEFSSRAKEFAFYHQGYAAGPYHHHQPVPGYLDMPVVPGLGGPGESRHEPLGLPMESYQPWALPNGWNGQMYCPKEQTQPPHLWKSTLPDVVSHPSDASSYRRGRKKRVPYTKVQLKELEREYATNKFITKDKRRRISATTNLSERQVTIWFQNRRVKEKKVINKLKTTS

SMILES | composite z-score [1] | composite z-score (XIP peptide (Xip251-270)) | z-score [2] | z-score [3] | z-score [4] | z-score [5]
CO[C@H]1O[C@H](CO)[C@@H](OC(=O)Nc2ccc(C#N)cc2)[C@H](OC(=O)c2cc3ccccc3[nH]2)[C@H]1OC(=O)c1cc2ccccc2[nH]1 | 2.37 (inactive) | 0.875 | -1.96 | -2.26 (inactive) | -0.487 (inactive) | -0.52 (inactive)
O=C1O[C@@H](c2ccccc2)[C@@H](c2ccccc2)N2[C@@H](c3ccc(O)cc3)[C@]3(C(=O)Nc4ccccc43)[C@@H](C(=O)O)[C@H]12 | 1.27 (inactive) | 0.632 | -1.73 | -4.72 (inactive) | 0.482 (inactive) | 0.166 (inactive)
Cc1ccc(S[C@]2(C(=O)NCC(F)(F)F)CC(=O)N(Cc3ccccc3Cl)[C@@H]2c2ccc(CO)cc2I)cc1 | 0.292 (inactive) | 0.426 | 0.115 | -2.61 (inactive) | 0.395 (inactive) | 0.92 (inactive)
CCCC=C(CCC)[C@@H](NC(=O)c1ccc(-c2ccccc2)cc1)c1ccc(C(=O)OC)cc1 | -0.144 (inactive) | 0.0922 | 0.208 | -0.539 (inactive) | 0.125 (inactive) | -0.115 (inactive)
COCCOC(=O)N1C(=O)[C@@]2(c3cc(C#Cc4ccc(OC)cc4)ccc31)[C@H](c1ccc(O)cc1)N1[C@H](c3ccccc3)[C@H](c3ccccc3)OC(=O)[C@H]1[C@@H]2C(N)=O | -0.0296 (inactive) | 0.754 | -0.687 | -1.15 (inactive) | -0.425 (inactive) | -0.461 (inactive)
COc1ccc([Si](C)(C)[C@H]2[C@H](CCO)O[C@@]3(C(=O)N(Cc4cccc(NC(=O)[C@H](C)O)c4)c4ccccc43)[C@@H]2C)cc1 | -0.201 (inactive) | 0.618 | -2.74 | -6.16 (inactive) | -1.95 (inactive) | -0.667 (inactive)
CN(C)CCCNC(=O)[C@@H]1c2ccccc2C(=O)N(Cc2ccccc2)[C@H]1c1ccc(CO)cc1 | 0.0257 (inactive) | -0.32 | 0.0535 | 0.86 (inactive) | 0.242 (inactive) | 0.372 (inactive)
[N-]=[N+]=NCc1ccccc1[C@@H]1OC(c2ccc(OCCCO)cc2)=N[C@]1(Cc1ccccc1)C(=O)N1CCOCC1 | 0.713 (inactive) | 0.841 | -2.33 | -4.99 (inactive) | -0.449 (inactive) | -1.03 (inactive)
C=CCOC(=O)[C@H]1[C@@H]2C(=O)O[C@@H](c3ccccc3)[C@@H](c3ccccc3)N2[C@@H](c2ccc(OCCOC(=O)[C@H]3C[C@H]4C(=O)N[C@@H](Cc5ccccc5)C(=O)N4[C@H]3c3ccc(O)cc3)cc2)[C@]12C(=O)Nc1ccccc12 | 2.32 (inactive) | 0.823 | -1.62 | 1.08 (inactive) | 0.464 (inactive) | 0.685 (inactive)
CS(=O)(=O)CCOC(=O)C1=CC(CCCO)=CC(c2cccs2)N(Cc2cccc(OC(F)(F)F)c2)C=C1C(=O)OCCS(C)(=O)=O (stereo not given) | 1.17 (inactive) | -0.0502 | -2.99 | -4.22 (inactive) | 0.724 (inactive) | 0.918 (inactive)
CO[C@H]1O[C@H](CO)[C@@H](OC(=O)Nc2ccc3c(c2)OCO3)[C@H](OC(=O)Nc2ccccc2-c2ccccc2)[C@@H]1OC(=O)Nc1ccccc1-c1ccccc1 | 1.03 (inactive) | 0.561 | -2.6 | -2.64 (inactive) | -0.313 (inactive) | -0.199 (inactive)
C#C[C@@H]1Oc2ccccc2S(=O)(=O)N2CCC[C@H]12 | -0.037 (inactive) | -0.149 | -0.0728 | -0.61 (inactive) | 0.723 (inactive) | 0.595 (inactive)
C[N+](C)(C)CCCCCCNC(=O)[C@@H]1C[C@@H]2C(=O)N3CCC[C@H]3C(=O)N2[C@@H]1c1cccc(OCCO)c1 | -0.113 (inactive) | 0.697 | -0.204 | -4.95 (inactive) | -0.173 (inactive) | -0.0252 (inactive)
COCCOC(=O)N1C(=O)[C@@]2(c3cc(C#CCNC(N)=O)ccc31)[C@H](c1ccc(O)cc1)N1[C@H](c3ccccc3)[C@H](c3ccccc3)OC(=O)[C@H]1[C@@H]2C(=O)N1CCCCCCC1 | 0.348 (inactive) | 0.561 | -0.0743 | -0.578 (inactive) | 0.149 (inactive) | 0.452 (inactive)
CC(C)NC(=O)[C@@]1(C)c2ccccc2C(=O)N(Cc2cc(F)cc(C(F)(F)F)c2)[C@H]1c1ccc(CO)cc1 | 1.06 (inactive) | 0.863 | 0.281 | -3.73 (inactive) | 0.0123 (inactive) | -0.37 (inactive)
